# NOMO-1 viab: NOMO-1 AML cell viability reduction, primary screen, STK33 inhibitor project, CellTiter-Glo luminescence; actives 7.5% (n = 37,000); inhibition, % (concentration not given with the values); NOMO-1 AML viability, 72 h; in the data active = inhibition above about 80%
# Hedgehog inh: Hedgehog pathway signaling inhibitors, primary screen, luminescence, Shh-LIGHT2 cells, Gli-luciferase. Shh-LIGHT2 Gli-luciferase reporter, 30 h. inhibition, % (concentration not given with the values). actives 2.1% (n = 22,000);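 active = mean inhibition across valid replicates above about 65%, limit read from the data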;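 note: pathway switched on by Shh-conditioned medium diluted 1 in 25 in low serum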
# MITF inh: inhibitors of MITF, primary screen, MITF inhibitor project, cell-based, luminescence; AID 2240, 2010; actives 0.28% (n = 37,000); TRPM1 promoter luciferase, 24 h; inhibition, % (concentration not given with the values); in the data active = inhibition above about 85%;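 note: human melanocyte line stably carrying TRPM1 promoter luciferase reporter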
# PD-1 reversal: activators reversing PD-1 mediated T-cell inhibition, primary screen, luminescence, primary human CD4 T cells, PD-L1 beads. CellTiter-Glo 96 h. activation, % (test concentration not listed). 29,000 tested, under 10 active; call rule not given here;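 note: 0% = median vehicle wells and 100% = positive control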
# The depositor's hits bear a star; ? = inconclusive; . = no result shown. A selection: hits, their analogues and other compounds. The true share with any hit is near 8.1%.
SMILES,NOMO-1 viab,Hedgehog inh,MITF inh,PD-1 reversal
COc1ccc(NC(=O)Nc2ccc3c(c2)C(=O)N([C@@H](C)CO)C[C@@H](C)[C@@H](CN(C)Cc2ccc(C(=O)O)cc2)O3)cc1,2.2,.,-2.1,1.7
C[C@H]1CN([C@@H](C)CO)C(=O)Cc2cc(NC(=O)Nc3cccc4ccccc34)ccc2O[C@@H]1CN(C)Cc1ccc(Oc2ccccc2)cc1,116.2*,-47.9,19.0,0.6
CC(=O)O[C@@H]1CC[C@@]2(C)C(C[C@@H](OC(C)=O)[C@@]3(C)C4=CC(=O)O[C@@H](c5ccoc5)[C@]4(C)CCC23)C1(C)C (stereo partly specified),66.5,10.6,14.9,.
C[C@@H]1CN([C@@H](C)CO)C(=O)c2cc(NS(=O)(=O)c3ccccc3)ccc2O[C@@H]1CN(C)Cc1ccc(Cl)c(Cl)c1,103.3*,24.8,63.7,-1.6
O=C(Oc1ccc(OC(=O)c2ccccc2)cc1)c1ccccc1,13.0,.,5.6,0.3
C[C@H](CO)N1C[C@H](C)[C@@H](CN(C)C(=O)Nc2ccccc2)Oc2c(NC(=O)c3nc4ccccc4s3)cccc2C1=O,14.4,?,5.9,-1.9
COc1cc2c(cc1NC(=O)C(C)Oc1ccc(Cl)cc1Cl)oc1ccccc12 (stereo unspecified),22.5,.,-35.1,.
CNC[C@H]1Oc2c(NC(=O)NC3CCCCC3)cccc2C(=O)N([C@@H](C)CO)C[C@H]1C,14.6,23.7,-10.2,-0.8
CCC(C)S(=O)(=O)c1oc(-c2ccc(C)cc2)nc1S(=O)(=O)c1ccccc1 (stereo unspecified),116.2*,.,51.2,-14.2
C[C@H]1CN([C@@H](C)CO)C(=O)c2cc(NS(=O)(=O)c3ccccc3)ccc2O[C@H]1CN(C)Cc1ccc(Cl)c(Cl)c1,73.5,.,30.0,-8.0
C[C@H]1CN([C@@H](C)CO)C(=O)c2cccc(NC(=O)c3nc4ccccc4s3)c2O[C@H]1CN(C)C(=O)Nc1ccc(C(F)(F)F)cc1,109.5*,33.4,4.9,-4.8
CC(=O)O[C@@H]1CC2C(C)(C)CCC[C@]2(C)C2CC[C@]3(C)C(=CC(=O)O[C@H]3c3ccoc3)[C@@]21C (stereo partly specified),98.9*,-3.8,43.2,.
C[C@@H]1CN([C@H](C)CO)C(=O)Cc2cc(NC(=O)Nc3ccccc3)ccc2O[C@H]1CN(C)Cc1ccc(Oc2ccccc2)cc1,72.0,-3.3,6.0,2.7
C[C@@H]1CN([C@@H](C)CO)C(=O)c2cccc(NC(=O)CCCCCC(=O)Nc3ccccc3N)c2O[C@H]1CN(C)S(=O)(=O)c1ccc(Cl)cc1,94.6*,.,-8.9,-2.8
C[C@H]1CN([C@@H](C)CO)C(=O)Cc2cc(NS(C)(=O)=O)ccc2O[C@H]1CN(C)Cc1ccc(C(=O)Nc2ccccc2N)cc1,83.8*,.,7.5,-0.8
CC1(C)Cc2nc(-c3ccccc3)nc(SCC(=O)Nc3ccc(Br)cc3)c2CO1,101.3*,.,1.2,-13.1
C[C@H](CO)N1C[C@H](C)[C@H](CN(C)C(=O)Nc2ccc(C(F)(F)F)cc2)Oc2c(NC(=O)CCCCCC(=O)Nc3ccccc3N)cccc2C1=O,114.2*,.,22.4,-0.7
C[C@@H]1CN([C@H](C)CO)C(=O)c2cccc(NC(=O)CCCCCC(=O)Nc3ccccc3N)c2O[C@@H]1CN(C)S(=O)(=O)c1ccccc1,47.0,.,-1.7,-0.7
C[C@H]1CN([C@@H](C)CO)C(=O)Cc2cc(NS(=O)(=O)c3cccs3)ccc2O[C@@H]1CN(C)Cc1ccc(C(=O)Nc2ccccc2N)cc1,45.0,.,-18.4,0.2
O=C1C[C@H](c2ccccc2)Oc2c(Cc3ccccc3O)c(O)cc(O)c21,17.9,-25.5,92.3*,-1.1
COc1ccc(NC(=O)Nc2ccc3c(c2)CC(=O)N([C@@H](C)CO)C[C@H](C)[C@H](CN(C)S(=O)(=O)c2ccc(F)cc2)O3)cc1,109.7*,-13.7,1.4,.
Cc1ccc(C)c(OCCCCSc2ncccn2)c1Cl,43.6,.,-72.6,0.3
NC(=Nc1ccccc1)NC(=O)c1nc(Cl)c(N)nc1N,119.4*,12.5,-84.2,.
CC(=O)C1C(=O)C2C3c4c[nH]c5cccc(c45)CC3C(C)(C)N2C1=O (stereo unspecified),10.3,24.6,-35.9,.
COc1ccc(NC(=O)Nc2ccc3c(c2)CC(=O)N([C@@H](C)CO)C[C@H](C)[C@@H](CN(C)Cc2ccc(C(=O)Nc4ccccc4N)cc2)O3)cc1,22.6,.,-6.0,-1.7
SMILES,NOMO-1 viab,Hedgehog inh,MITF inh,PD-1 reversal
O=C(CCn1cnc2ccccc2c1=O)Nc1ccccc1F,-11.5,.,-18.6,0.2
N#Cc1cccc(CSc2nnc(SCc3cccc(C#N)c3)s2)c1,16.9,67.8*,21.0,0.7
C[C@H](CO)N1C[C@H](C)[C@H](CN(C)Cc2ccc(C(=O)Nc3ccccc3N)cc2)Oc2ccc(NS(C)(=O)=O)cc2CC1=O,128.8*,.,14.6,-1.0
Cc1cc(=O)[nH]c(SCCOc2cccc(Cl)c2)n1,7.5,.,-21.3,2.9
CSc1sc(C(=O)Sc2ccccc2)cc1S(=O)(=O)C(C)C,106.4*,-15.4,-0.3,1.1
COC(=O)c1ccccc1NC(=O)CN(c1ccc(C)c(Cl)c1)S(C)(=O)=O,28.6,.,8.0,0.1
C[C@H](CO)N1C[C@H](C)[C@H](CN(C)S(=O)(=O)c2ccc(Cl)cc2)Oc2ccc(NC(=O)Nc3ccc(F)cc3)cc2CC1=O,124.8*,-8.2,21.5,-0.5
C[C@H](CO)N1C[C@H](C)[C@H](CN(C)S(=O)(=O)c2ccc(F)cc2)Oc2ccc(NC(=O)Nc3ccc(C(F)(F)F)cc3)cc2CC1=O,119.4*,55.6,68.5,-9.0
COc1ccc(NC(=O)Nc2ccc3c(c2)CC(=O)N([C@@H](C)CO)C[C@H](C)[C@@H](CN(C)Cc2ccc(Oc4ccccc4)cc2)O3)cc1,118.6*,51.4,31.6,-4.0
C[C@H](CO)N1C[C@H](C)[C@@H](CN(C)Cc2ccc(-c3ccccc3)cc2)Oc2c(NC(=O)Nc3ccc(C(F)(F)F)cc3)cccc2C1=O,52.9,-18.0,14.1,.
C[C@@H]1CN([C@H](C)CO)C(=O)Cc2cc(NC(=O)NC3CCCCC3)ccc2O[C@@H]1CN(C)Cc1ccc(Cl)c(Cl)c1,113.7*,12.6,26.8,-8.5
COc1ccc(OC)c(S(=O)(=O)c2ccc(Br)cc2)c1,25.0,-29.0,2.2,0.6
C[C@@H]1CN([C@@H](C)CO)C(=O)c2cc(NC(=O)Nc3ccc(F)cc3)ccc2O[C@H]1CN(C)C(=O)Nc1cccc2ccccc12,0.4,13.3,-1.1,-2.1

# High-throughput results as filed in PubChem BioAssay.
